Screens from PubChem BioAssay.
LGR2 antag: inhibitors of bursicon-induced LGR2 CRE-luciferase signal, primary screen, cell-based, HEK293, CRE-luciferase reporter, bursicon stimulation; hit rate 0.35% among 380,000; Drosophila bursicon receptor LGR2 (rickets); AID 720647, 2013; inhibition, % at 9.99 µM; bursicon-stimulated, 4 h;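 active = drop in luminescence signal, shown as inhibition above about 50% in the replicate tests, limit read from the data, passing the limit was not always enough; inconclusive = probably only some replicates passing the limit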;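 note: agonist challenge used bursicon conditioned medium at about half maximal strength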
PGC1a acetyl inh: inhibitors of PGC1a acetylation signal, primary screen, cell-based, U2OS, AlphaScreen, inhibitor mode; AID 651687, 2012; AlphaScreen anti-acetyl-lysine; with virally co-expressed GCN5 acetyltransferase; hit rate 0.17% among 350,000; inhibition, % at 15.6 µM;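 active = every replicate shows inhibition of at least 40%; inconclusive = mean inhibition at least 40% but some replicate below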
SIRT5 block: SIRT5 desuccinylase inhibitors, primary screen, biochemical, fluorescence imaging, single point, set 5; AID 652115, 2013; inhibition, % at 15 µM; NAD-dependent protein deacylase sirtuin-5, mitochondrial (Homo sapiens), Q9NXA8; hit rate 1.1% among 330,000; Purified SirT5, succinyl-peptide AMC, trypsin-coupled fluorescence; in the data active = inhibition above about 15%; inconclusive = no clear call, values can overlap the other calls
Target sequence (Q9NXA8 whole entry, looked up): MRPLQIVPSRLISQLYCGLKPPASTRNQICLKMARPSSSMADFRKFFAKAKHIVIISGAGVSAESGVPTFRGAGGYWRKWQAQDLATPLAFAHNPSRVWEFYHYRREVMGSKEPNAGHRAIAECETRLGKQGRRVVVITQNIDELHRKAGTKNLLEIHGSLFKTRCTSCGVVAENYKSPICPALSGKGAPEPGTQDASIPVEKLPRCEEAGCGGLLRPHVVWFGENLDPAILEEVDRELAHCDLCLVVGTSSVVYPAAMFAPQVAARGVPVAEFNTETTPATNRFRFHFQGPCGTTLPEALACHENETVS
PAX8 inh HTS: inhibitors of PAX8-driven TPO luciferase reporter, primary screen, RMG-I cells, single concentration; inhibition, % at 12.6 µM; SteadyGlo, 24 h; hit rate 1.2% among 360,000;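 active = mean replicate inhibition at least 60% with every replicate also reaching 60%; inconclusive = only one of the two criteria is met; inactive = mean below 60% and not all replicates reaching 60%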;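 note: luciferase light reporting Pax8 driven TPO promoter activity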
EWS-Fli block: EWS/Fli-driven NR0B1 reporter inhibitors, primary screen, A673 cells, NR0B1 luciferase, luminescence, MLPCN library. viability-normalised. hit rate 0.67% among 350,000. inhibition, % at 12.6 µM;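 active = mean inhibition of at least 50% after viability correction, with every replicate also passing that limit; inconclusive = mean reaches 50% but only one of two replicates passes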;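 note: firefly luciferase signal divided by Alamar Blue viability fluorescence both relative to DMSO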
Ecoli rRNA inh: reduced GFP signal of wild-type E. coli, primary screen, bacterial rRNA inhibitor project, GFP/RFP fluorescence, OD600, single point. E. coli WT GFP vs humanized-ribosome RFP mutants, 24 h; stronger effect = lower value; DMSO median 0, no signal -100. GFP signal change (wild-type ribosome), % (test concentration not listed). hit rate 1.6% among 350,000. AID 720706, 2013;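 active = significant combined selectivity score with lowered wild-type GFP, culture density cut under 30%, mutant RFP and density less affected; inactive = any of these conditions unmet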
Each line names hits and unclear results; the compound was inactive in the other large screens. This is a sample that favours compounds with a hit; in the whole collection about 3.4% have one here.

Cc1ccc(C2=NOC(=O)/C2=C\c2ccc(C)o2)cc1	none (no result: LGR2 antag)
COc1ccc(CN(C)CC(=O)Nc2cc3oc4ccccc4c3cc2OC)c(OC)c1	none (no result: SIRT5 block, EWS-Fli block, Ecoli rRNA inh)
CN(Cc1ccccn1)C(=O)C1CCC(=O)N(Cc2cccc(F)c2)C1 (centres undefined)	none (no result: EWS-Fli block)
CO[C@@H]1CN(C)C(=O)c2ccc(NC(=O)c3ccc(F)cc3)cc2OC[C@@H](C)N(C(C)=O)C[C@H]1C	none (no result: Ecoli rRNA inh)
COc1ccc(CN(C)C[C@H]2Oc3c(NC(=O)Nc4ccc(F)cc4)cccc3C(=O)N([C@@H](C)CO)C[C@@H]2C)cc1	SIRT5 block 30
Cc1sc2ncnc(Sc3nnnn3-c3ccc(Cl)cc3)c2c1C	PAX8 inh HTS 75.1 (no result: LGR2 antag, SIRT5 block, EWS-Fli block, Ecoli rRNA inh)
O=C(CCC(=O)c1cccs1)NCc1ccc(F)cc1	none (no result: LGR2 antag, SIRT5 block, EWS-Fli block, Ecoli rRNA inh)
COc1ccc(-c2cc(=O)oc3cc(OCC(C)=O)ccc23)cc1	none (no result: PGC1a acetyl inh)
CN1CCN(C(=O)C[C@@H]2CC[C@H]3[C@@H](COC[C@@H](O)CN3C(=O)Nc3ccc(F)cc3)O2)CC1	none
CC(C)C[C@@H](C)C(=O)N(Cc1ccccc1)c1ccccc1	Ecoli rRNA inh -34.8 (no result: PGC1a acetyl inh)
C[C@H](CO)N1C[C@H](C)[C@H](CN(C)Cc2ccc(Oc3ccccc3)cc2)OCc2ccccc2-c2c(n(C)c3ccccc23)C1=O	none
C[C@@H]1CN([C@@H](C)CO)C(=O)c2cc(NS(=O)(=O)c3ccc(Cl)cc3)ccc2O[C@H]1CN(C)Cc1ccc(Oc2ccccc2)cc1	SIRT5 block 17 (no result: PAX8 inh HTS)
CCC(=O)N1CC2(C1)[C@H](c1ccccc1)[C@@H](CO)N2C(=O)c1ccncc1	none (no result: PAX8 inh HTS)
CC=Cc1ccc2n(c1=O)C[C@H]1[C@H](CO)[C@@H](C(=O)NCC(F)(F)F)N(C(=O)c3cccnc3)[C@@H]21 (mixture of isomers)	none (no result: PGC1a acetyl inh, PAX8 inh HTS)
Cc1ccccc1-c1cc(C(=O)Nc2sc(C(=O)OC(C)C)c(C)c2C#N)c2ccccc2n1	PAX8 inh HTS 81 (no result: LGR2 antag, SIRT5 block, EWS-Fli block, Ecoli rRNA inh)
COc1ccc2c3c(n(C)c2c1)[C@@H](CO)N(Cc1nccs1)CC31CCN(C(=O)CC2CC2)CC1	none (no result: LGR2 antag, PGC1a acetyl inh, SIRT5 block, PAX8 inh HTS, EWS-Fli block)
CCOc1ccc(NCC(=O)c2ccc(C)cc2)cc1	Ecoli rRNA inh -33
O=C(C[C@H]1CC[C@@H](NS(=O)(=O)c2cccc(F)c2)[C@@H](CO)O1)NCc1ccc2c(c1)OCO2	none
OC[C@@H]1[C@@H](c2ccc(C#Cc3ccccc3)cc2)[C@@H]2CN(Cc3ccccn3)CCCCN12	none (no result: LGR2 antag, PGC1a acetyl inh, SIRT5 block, PAX8 inh HTS, EWS-Fli block)
O=C(Nc1nc2ccccc2s1)c1cnccn1	none (no result: LGR2 antag, SIRT5 block, PAX8 inh HTS, EWS-Fli block, Ecoli rRNA inh)
O=S(=O)(c1ccc(F)cc1)N1CCCCN2[C@H](C1)[C@@H](c1ccc(C#CC3CC3)cc1)[C@@H]2CO	none
CCOC(=O)COc1ccc2nsnc2c1Cl	none (no result: LGR2 antag, SIRT5 block, PAX8 inh HTS, EWS-Fli block, Ecoli rRNA inh)
CCN(CC)c1ccc(C2Nc3cccc4cccc(c34)N2)cc1	none
COc1ccc(-c2cc(C(=O)N3CCCC3)no2)cc1OC	none
COc1ccc2c(C)nc(Nc3nc(-c4ccccc4)cc(=O)[nH]3)nc2c1	LGR2 antag inconclusive, PAX8 inh HTS 95.2
CCCCCc1ccc(-c2ccc(OC)cc2)nc1	Ecoli rRNA inh -24 (no result: PGC1a acetyl inh)
CC(C)NC(=O)N(C)C[C@H]1Oc2ccc(NC(=O)CCC(F)(F)F)cc2C(=O)N([C@H](C)CO)C[C@H]1C	none
C[C@@H]1CCCCO[C@H](CN(C)S(=O)(=O)c2ccc(F)cc2)[C@@H](C)CN([C@@H](C)CO)C(=O)c2cc(NC(=O)Nc3ccc(F)cc3)ccc2O1	PAX8 inh HTS 61.7 (no result: SIRT5 block)
CCN(CC(=O)Nc1ccc(NC(C)=O)cc1)C(=O)/C=C/c1cn(-c2ccccc2)nc1-c1cccs1	Ecoli rRNA inh -18.1 (no result: PGC1a acetyl inh)
C[C@H](CO)N1C[C@H](C)[C@H](CN(C)C(=O)C2CCC2)Oc2ncc(-c3ccncc3)cc2C1=O	none (no result: SIRT5 block, PAX8 inh HTS)
CNC[C@H]1OCCCC[C@@H](C)Oc2ccc(NC(=O)C3CCCCC3)cc2C(=O)N([C@H](C)CO)C[C@H]1C	none
Cc1cc(C(=O)N/N=C/c2ccc(-c3cccc(Cl)c3)o2)n[nH]1	Ecoli rRNA inh -23 (no result: PGC1a acetyl inh)
C[C@@H]1CN([C@H](C)CO)C(=O)Cc2cc(NC(=O)Cc3ccccc3)ccc2O[C@@H]1CN(C)C(=O)Nc1cccc2ccccc12	none (no result: SIRT5 block)
Clc1nc(NCCc2ccccc2)c2cn[nH]c2n1	Ecoli rRNA inh -30.2 (no result: SIRT5 block)
CC1(C)CC(N2CCCCC2)=CC(=[N+]2CCCCC2)C1	PAX8 inh HTS 75.0, Ecoli rRNA inh -36.8
COCC(=O)N1[C@H](CO)[C@@H](c2ccccc2)C12CN(C(=O)c1ccc(F)cc1)C2	none (no result: PAX8 inh HTS)
CO[C@H]1CN(C)C(=O)c2ccc(NS(C)(=O)=O)cc2OC[C@H](C)N(C(=O)c2ccc3c(c2)OCO3)C[C@H]1C	none (no result: SIRT5 block)
COc1ccc(C(=O)Nc2ccc3nc(C)sc3c2)cc1OC	Ecoli rRNA inh -20
O=C1C(Cl)=C(Nc2ccc3cn[nH]c3c2)C(=O)c2ccccc21	PGC1a acetyl inh 55, PAX8 inh HTS 81
COc1ccc(Nc2c3c(nc4ccc(C)cc24)CCC3)cc1	SIRT5 block 25
CCOC(=O)C1CCN(C(=O)CCc2c(C)nc3cc(-c4ccccc4)nn3c2C)CC1	none (no result: SIRT5 block)
N#C[C@@H]1[C@H](c2ccc(C#CC3CCCCC3)cc2)[C@H](CO)N1S(=O)(=O)c1ccccc1	PAX8 inh HTS 84
COc1cccc(C(=O)/C=C2\Sc3ccccc3N2C)c1	Ecoli rRNA inh -28.5
O=C(Cc1ccccc1)N1CC[C@@H]2[C@H]1c1cc(-c3cccc(F)c3)ccc1N[C@@H]2CO	PAX8 inh HTS 68
COc1ccccc1/C=C(/C(=O)OCC(=O)Nc1ccccc1C)c1ccccc1	Ecoli rRNA inh -21.6 (no result: PGC1a acetyl inh)
CC1=C(SCc2ccccc2)C(=O)c2ccccc2C1=O	PAX8 inh HTS 64
CC(C)CCN1CCN(Cc2cnc(N3CCCC3)s2)CC1CCO (centres undefined)	SIRT5 block 38 (no result: PGC1a acetyl inh)
Cc1ccc(Cl)cc1N1CCN(C(c2cccnc2)c2nnnn2C2CCCCC2)CC1 (centres undefined)	none (no result: SIRT5 block, PAX8 inh HTS, EWS-Fli block, Ecoli rRNA inh)
